Test results reported in PubChem BioAssay (Tox21).
The source made the active and inactive calls. Calls follow the shape of the dose curve; as a rule, active = well fitted curve in the direction sought with a large enough effect in the repeat runs; inconclusive = weak or mixed curves; inactive = flat fitted curve, though single readings scatter.

assay: qHTS assay to test for compound auto fluorescence at 460 nm (blue) in HepG2 cell free culture (AID 720685); conditions: Cell-free culture medium, blue autofluorescence 405/460 nm; series mostly up to 91.3 µM; fluorescence, % of fluorescent control: at the top concentration
Text: U.S. Tox21 Program National Center for Advancing Translational Sciences [NCATS] NIH Chemical Genomics Center [NCGC] U.S. Environmental Protection Agency [EPA] National Institutes of Environmental Health Sciences [NIEHS] National Toxicology Program [NTP] U.S. Food and Drug Administration [FDA] Tox21 Assay Overview: Compound auto fluorescence often interferes with screening of the compound library against various biological targets and signaling pathways. Some of these compounds may have fluorophoric properties. Such properties may interfere with the assay outputs resulting in false positives and/or negatives. To decrease such complications and ensure the compound activities are relevant in terms of biological response, the Tox21 10K compound library was screened for auto fluorescence. From the fluorophores used as reporter signals in our screening assays, the auto fluorescence equivalencies of compounds against three fluorophores have been evaluated: Triamterene, Fluorescein and Rose Bengal sodium for blue, green and red fluorescence, respectively. The fluorescence intensities were measured using Excitation/Emission wavelengths at 405/460nm, 485/535nm and 540/590nm for blue, green and red labels, respectively. This assay includes the blue fluorescence data.
Tox21 Assay Protocol Summary: 5 uL of culture medium (MEM containing 10% FBS) per well was dispensed into black wall/clear bottom 1536-well plates using a Multidrop Combi Dispenser (ThermoFisher Scientific, Waltham, MA). After 23 nL compound or DMSO vehicle was transferred into assay plate by a pintool work station (Kalypsys, San Diego, CA), fluorescence intensities in the assay plates were measured by an Envision (PerkinElmer, Shelton, CT) plate reader using three labels for measuring blue, green and red fluorescence at […] 460, 535 and 590nm respectively.
% is scaled to controls: 0 for no effect and ±100 for the full control effect; potency is read from the fitted curve at half-maximal effect; tags tell the direction and shape of the fitted curve or compound fluorescence and quenching.

Row | Compound | fluorescence, % of fluorescent control | Potency
1 | O=[N+]([O-])c1ccc(Nc2ccc(Nc3ccccc3)c(S(=O)(=O)O)c2)c([N+](=O)[O-])c1 | -0.578% (inactive) | –
2 | CN(C)CCN1C(=O)c2ccccc2N(C)c2ccccc21 | 0.0032% [at 46 µM] (inactive) | –
3 | CN1CC(=O)N2[C@H](c3ccc4c(c3)OCO4)c3[nH]c4ccccc4c3C[C@@H]2C1=O | 0.0465% [at 46 µM] (inactive) | –
4 | CC(=O)[C@H]1[C@H](C#N)C[C@H]2[C@@H]3CC=C4C[C@@H](O)CC[C@]4(C)[C@H]3CC[C@@]21C | -0.12% (inactive) | –
5 | CN1C(=O)c2ccccc2C1=O | -0.113% (inactive) | –
6 | Cc1c(C)c2c(c(C)c1OC(=O)CCC(=O)OCCO)CC[C@@](C)(CCC[C@H](C)CCC[C@H](C)CCCC(C)C)O2 | -0.0693% [at 46 µM] (inactive) | –
7 | C=CC(=O)OCC1CC2CC1C1CCC(COC(=O)C=C)C21 (stereo not given) | 0% (inactive) | –
8 | C1COC1 | 0.0476% (inactive) | –
9 | CCCCC(CC)CN (stereo not given) | 0.024% [at 95.7 µM] (inactive) | –
10 | Cc1cc(C)c(N)cc1C | 0.0131% (inactive) | –
11 | Cc1cc(=O)c2c(O)c3c(O)cc(=O)c4c3c3c(cc(O)c1c23)C(C)(C)C=4O | -0.094% [at 46 µM] (inactive) | –
12 | O=C1Cc2ccccc2N1c1c(Cl)cccc1Cl | -0.0677% (inactive) | –
13 | CN1CCCC(CC2c3ccccc3Sc3ccccc32)C1 (stereo not given) | 0.14% [at 18.6 µM] (inactive) | –
14 | Oc1c(I)cc(I)c2cccnc12 | 0.0389% [at 46 µM] (inactive) | –
15 | O=c1cc(-c2ccccc2)oc2ccc3ccccc3c12 | -0.0319% (inactive) | –
16 | CCC(=O)OC | 0.015% (inactive) | –
17 | Cc1cscn1 | 0.0145% (inactive) | –
18 | CCOC(C)=O | – | inactive
19 | CCCCCCCCC(CCCCCC)C(=O)O (stereo not given) | -0.0023% (inactive) | –
20 | CCOC(=O)c1ccc(I)cc1 | -0.0548% (inactive) | –

Row | Compound | fluorescence, % of fluorescent control | Potency
21 | CCN(CC)CCNC(=O)COc1ccc(OC)cc1 | 0.0252% [at 46 µM] (inactive) | –
22 | C[C@@H]1CC(=O)NN=C1c1ccc(NN=C(C#N)C#N)cc1 | -0.104% [at 46 µM] (inactive) | –
23 | CN(C(=O)CN(CCO)CC(=O)N(C)C(C)(C)Cc1ccccc1)C(C)(C)Cc1ccccc1 | -0.036% [at 18.6 µM] (inactive) | –
24 | CCC(C)COC(=O)CC(C)C (stereo not given) | 0.716% (inactive) | –
25 | C1C[C@@H]2[C@H]3CC[C@H](C3)[C@@H]2C1 | 0.145% (inactive) | –
26 | CCCCCC[C@@H](O)C/C=C\CCCCCCCC(=O)OCC(O)CO (stereo not given in full) | -0.0385% (inactive) | –
27 | OC[C@H]1O[C@@H](n2cnc3c(=S)nc[nH]c32)[C@H](O)[C@@H]1O | 0.0173% [at 46 µM] (inactive) | –
28 | CC(CCC(=O)O)C(=O)O (stereo not given) | 0.0829% (inactive) | –
29 | CC(C)=CC(=O)C=C(C)C | 0.0862% (inactive) | –
30 | CCC(C)(C)OC | -0.0345% (inactive) | –
31 | Cc1ccc(Cl)c(Nc2ccccc2C(=O)O)c1Cl | 0.0152% [at 46 µM] (inactive) | –
32 | C=C(C)C(=O)OCCOCCOC(=O)C(=C)C | -0.0015% (inactive) | –
33 | C=C/C(C)=C/C/C=C(\C)CCC=C(C)C | 0.0088% (inactive) | –
34 | COc1ccccc1NC(=O)c1cc2ccccc2cc1O | – | 39.8 µM [fluorescent] (active)
35 | NCCNCCO | 0.361% [at 95.7 µM] (inactive) | –
36 | CC(C)C[C@H](NC(=O)[C@H](CCc1ccccc1)NC(=O)CN1CCOCC1)C(=O)N[C@@H](Cc1ccccc1)C(=O)N[C@@H](CC(C)C)C(=O)[C@@]1(C)CO1 | -0.0176% [at 46 µM] (inactive) | –
37 | Oc1cc2c(cc1O)[C@H]1c3ccc(O)c(O)c3OC[C@@]1(O)C2 | -0.577% [at 95.7 µM] (inactive) | –
38 | CCOc1ccc(Cc2nccc3cc(OCC)c(OCC)cc23)cc1OCC | -0.0254% [at 18.6 µM] (inactive) | –
39 | CC(C)(C)C(=O)C(=O)O | -0.0773% (inactive) | –
40 | Clc1cc(Cl)nc(Cl)n1 | -0.0109% [at 95.7 µM] (inactive) | –
